# In PubChem BioAssay (NCI):
# The panel holds about 83,000 compounds, 20% with a hit somewhere; the sample as a whole holds those more often.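 Note: values are percent growth. 100 is the growth of untreated cells, values between 100 and 0 indicate rising inhibition; between -100 and 0 indicates cell death.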 Values without a mark were called inactive. Calls of active or inactive are those of the source. How the source made its calls: active means growth percent below 10; inactive means the rest.
# Assays:
# Assay in all cases: NCI-60 one-dose screen, 48 h (100 = growth as untreated, 0 = no growth, -100 = all killed)
# SR leukemia = conditions: 10 µM
# OVCAR-8 ovarian = conditions: 10 µM
# OVCAR-5 ovarian = conditions: 10 µM
# OVCAR-4 ovarian = conditions: 10 µM
# SK-OV-3 ovarian = conditions: 10 µM
# IGROV1 ovarian = conditions: 10 µM
# OVCAR-3 ovarian = conditions: 10 µM
# HS 578T breast = conditions: 10 µM
# NCI/ADR-RES ovarian = conditions: 10 µM
# T-47D breast = conditions: 10 µM
# BT-549 breast = conditions: 10 µM
# MDA-MB-435 melanoma = conditions: 10 µM
# SW-620 colon = conditions: 10 µM
# MCF7 breast = conditions: 10 µM unless noted
# HCT-116 colon = conditions: 10 µM
# HCC-2998 colon = conditions: 10 µM
# KM12 colon = conditions: 10 µM
# RPMI-8226 leukemia = conditions: 10 µM
Structure (SMILES),growth (SR leukemia),growth (OVCAR-8 ovarian),growth (OVCAR-5 ovarian),growth (OVCAR-4 ovarian),growth (SK-OV-3 ovarian),growth (IGROV1 ovarian),growth (OVCAR-3 ovarian),growth (HS 578T breast),growth (NCI/ADR-RES ovarian),growth (T-47D breast),growth (BT-549 breast),growth (MDA-MB-435 melanoma),growth (SW-620 colon),growth (MCF7 breast),growth (HCT-116 colon),growth (HCC-2998 colon),growth (KM12 colon),growth (RPMI-8226 leukemia)
CCN(CC)C(=O)/C=C(/C)c1ccccc1,107%,105%,113%,92.7%,107%,117%,111%,101%,102%,102%,94.5%,108%,102%,102%,106%,88.6%,111%,
OCc1cccc2ccccc12,104%,111%,111%,109%,110%,120%,105%,,105%,103%,,116%,,96.3%,103%,108%,107%,
O=C(O)CCCC(=O)O,94.7%,99.4%,104%,84.3%,104%,104%,102%,110%,103%,128%,118%,107%,93.1%,101%,100%,103%,92.4%,
CCCCCCCCO,102%,100%,101%,80.1%,111%,114%,107%,111%,102%,105%,107%,99.3%,103%,91.8%,107%,103%,108%,
NCCCN,101%,104%,107%,90%,105%,113%,111%,104%,112%,98.6%,,109%,104%,96.7%,109%,112%,107%,
O=C(/C=C\c1ccc(O)cc1)c1ccccc1,76.6%,98.6%,88.4%,,108%,87.3%,96%,110%,101%,84.6%,37.4%,95%,101%,80.8%,78.2%,112%,71%,
COCCCNC(=O)c1nnn2c1nc(N)c1cc(Cl)ccc12,,103%,109%,90.7%,79.2%,78.6%,81.1%,90.4%,93.9%,79%,79.2%,10.9%,81%,73.4%,77.6%,89.4%,50.2%,96.9%
CCOC(=O)C(=O)C=P(c1ccccc1)(c1ccccc1)c1ccccc1,,107%,101%,111%,109%,102%,103%,105%,103%,97.7%,102%,113%,114%,97.5%,100%,107%,99.6%,102%
O=C(Nc1ccccc1C(=O)NCC1CC1)c1cccs1,,99.4%,99.9%,98.7%,110%,118%,117%,114%,101%,106%,99.9%,105%,109%,106%,93.7%,103%,107%,97.4%
CC(CN1CCCCC1)NC(=O)c1scnc1-c1ccccc1 (stereo not given),,100%,118%,108%,103%,105%,112%,195%,99.4%,98.7%,101%,101%,106%,103%,93.8%,96.8%,106%,101%
S=C1NCc2cncnc2N1,,104%,97.8%,105%,102%,111%,112%,105%,106%,105%,100%,101%,109%,93.4%,99.1%,106%,106%,102%
COc1cc(/C=C/C(=O)c2ccccc2)cc(OC)c1OC,,59.8%,66.6%,65%,79%,98.6%,59%,106%,43.1%,91.4%,72%,13.7%,12.3%,9.65% (active),20.6%,94.3%,12.6%,24.3%
CCOC(=O)/C(=C/c1ccc(OC)cc1)N(CC)CC,,99.9%,113%,116%,116%,106%,106%,93.7%,107%,92.6%,108%,110%,103%,103%,101%,111%,104%,102%
CCOc1ccccc1/C=N/Nc1nc2ccccc2o1,,108%,97.3%,41.9%,94.2%,116%,122%,101%,97.6%,23.4%,98.3%,113%,102%,7.97% (active),102%,62.2%,86.4%,105%
COc1ccc(/C=C/c2cccc[n+]2C)cc1,,105%,95.8%,107%,78.8%,85.3%,103%,119%,103%,97.4%,89.8%,100%,79.9%,96%,106%,83.6%,33%,90.3%
CCCC[P+](c1ccccc1)(c1ccccc1)c1ccccc1,41.2%,43.4%,62.6%,,87.2%,49.1%,43.5%,80.2%,106%,26.5%,17.8%,,64.5%,24.1%,39.2%,32.2%,23.2%,
COC(=O)c1ccccc1Br,,105%,82.2%,103%,107%,108%,106%,113%,100%,109%,109%,98.5%,109%,106%,92%,106%,94.7%,104%
CC1(C)N=C(N)N=C(N)N1c1ccc(Cl)cc1,52.7%,30.8%,,55%,61%,35.9%,69.9%,,,94.6%,76%,28.8%,34.3%,41.1%,25.1%,36.8%,50.1%,
CN1C(=O)CN2CCc3ccccc3C2c2cc(Cl)ccc21 (stereo not given),,101%,83.9%,104%,90.7%,-12.2% (active),103%,-5.49% (active),96.7%,104%,99.7%,105%,-33.6% (active),84.5%,82.5%,98.1%,106%,88.3%
COc1ccc(/C(C#N)=C2C=C/C(=N/O)c3ccccc3\2)cc1,,18.9%,27.3%,35.8%,-6.21% (active),22.3%,1.6% (active),35.1%,15.9%,64.8%,31%,-57% (active),20.1%,13.1%,5.12% (active),-11.4% (active),3.23% (active),32.1%
